Screens as filed in PubChem.
Only some compounds are listed: those with a hit (about 0.51% of all), similar ones and a draw of the others.
E coli growth-1 – inhibitors of Escherichia coli growth; OD600, 23 h; hits give low values; OD600 absorbance (concentration not given with the values); actives 0.21% (n = 330,000);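 active = OD600 absorbance below the run mean of sample wells minus 3.6 SD, in any replicate, cut at about 0.56 in these data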
phage Ecoli inh – E. coli growth loss with phage present | growth absorbance | inhibition, % at 11.9 µM | actives 0.26% (n = 360,000) | AID 651602; in the data active = inhibition above about 11%
E coli growth-2 – counter-screen for AddAB inhibitors: E. coli growth inhibition. AID 449728. inhibition, % at 11.9 µM. E. coli V3065 growth, OD600 absorbance, 18 h. actives 0.27% (n = 330,000);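 active = inhibition above the campaign's mean inhibition across all tested compounds plus 3 SD, cut at about 9.9% in these data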;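 note: uninfected addAB+ strain grown without phage in ampicillin broth; 0% = DMSO wells and 100% = ciprofloxacin 0.95 µg/ml wells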
Tat transport – blocks Tat-dependent protein export in E. coli | AID 488895 | actives 0.036% (n = 340,000) | inhibition, % at 10 µM | E. coli MC4100 TorA-mCherry Tat export, fluorescence;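 active = mean replicate inhibition at least 50% and at least half of replicates individually reaching 50%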;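 note: exported cargo escapes ClpAP degradation while cytoplasmic cargo is degraded and loses fluorescence; 0% = median of neutral control wells and 100% = median of NaSCN control wells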
AddAB inh – less growth of phage-infected E. coli with AddAB. E. coli expressing H. pylori AddAB, absorbance growth. inhibition, % at 11.9 µM. actives 0.29% (n = 330,000); in the data active = inhibition above about 12%;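 note: 0% = vehicle wells of infected cells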
* marks the source's active call; other numbers are inactive results; nt = no result given.

SMILES	E coli growth-1	phage Ecoli inh	E coli growth-2	Tat transport	AddAB inh
O=C(COc1ccccc1C=C1SC(=O)NC1=O)Nc1ccc(F)cc1	0.7	nt	nt	nt	nt
O=C(CN(Cc1ccccc1Cl)C(=O)CNS(=O)(=O)c1ccc(F)cc1)NCC1CCCO1 (stereo unspecified)	0.66	1	1	53*	-1
CCn1cc(C(=O)O)c(=O)c2cnc(N3CCN(C(=S)NC(=O)c4ccccc4)CC3)nc21	0.41*	-6	-1	4	3
CCC(=O)N1CCN(c2ccc(NC(=O)c3ccc([N+](=O)[O-])o3)cc2Cl)CC1	0.65	6	nt	-3	nt
CCOC(=O)c1ccc(S(=O)(=O)NCCN(CC)CC)cc1	0.44*	3	1	-7	0
Cc1nnc(NC(=O)CSc2ccc(-c3ccccn3)nn2)s1	0.62	nt	9.9*	nt	9
CC(=O)OCC1=C(C(=O)OC(C)(C)C)N2C(=O)[C@@H](NC(=O)Cc3ccccc3)[C@H]2SC1	0.72	1	nt	-5	nt
COc1cc2cccc(OC)c(=O)c2c(OC)c1OC	0.74	1	4	-4	4
Oc1ccc(Cl)c2cccnc12	0.29*	1	nt	1	nt
O=c1c(Br)ccc(Br)cc1Br	0.52*	7	nt	6	nt
Cc1ccc(F)c(C2=CC(=O)CC(c3ccc(F)cc3)C2)c1 (stereo unspecified)	0.71	nt	nt	nt	nt
Cc1ccc(C(=O)N/C(=C\c2ccc(-c3ccc(Br)cc3)o2)C(=O)NCCCN(C)C)cc1	0.5*	3	-2	8	0
O=C(Nc1ccc(S(=O)(=O)N2CCOCC2)cc1)c1ccc([N+](=O)[O-])o1	0.66	6	4	-12	6
O=[N+]([O-])c1cc(C(F)(F)F)ccc1N1CCN(S(=O)(=O)c2ccc3ccccc3c2)CC1	0.54*	-2	0	-1	3
O=C(C1=CC(c2ccc(Br)cc2)CC(OCCCCO)O1)N1CCOCC1 (stereo unspecified)	0.67	nt	nt	nt	nt
CCN1C(=O)C2C(c3ccc(-c4ccc(OC)cc4)cc3)N3CCC[C@@]3(C(=O)OC)C2C1=O (stereo partly specified)	0.65	nt	nt	nt	nt
CNCC(CC1CCCCC1)NCC(CC(C)C)NCCc1cccc(C(F)(F)F)c1 (stereo unspecified)	0.068*	nt	nt	nt	nt
CC(=O)OCC1=C(C(=O)O)N2C(=O)[C@@H](NC(=O)Cc3cccs3)[C@H]2SC1	0.046*	2	-2	0	3
Oc1c(CN2CCN(c3ccccn3)CC2)cc(Cl)c2cccnc12	0.53*	nt	1	3	2
CNCC(Cc1ccccc1)NCC(CC1CCCCC1)NCCCc1ccccc1 (stereo unspecified)	0.47*	nt	nt	nt	nt
Nc1nc(SCC(=O)Nc2ncc(C(F)(F)F)cc2Cl)n[nH]1	0.71	2	12*	-10	9
CC(NC(=O)OCc1ccccc1)C(=O)NC(Cc1c[nH]c2ccccc12)C(=O)O (stereo unspecified)	0.72	nt	nt	nt	nt
CC=CC=NNC(=O)c1ccncc1	0.68	nt	nt	nt	nt
Cc1noc(C)c1COC(=O)C(C)NS(=O)(=O)c1ccc(Cl)c(Cl)c1 (stereo unspecified)	0.67	nt	nt	nt	nt
Cc1ccc(C(=O)Oc2ccc(Cl)c3cccnc23)cc1[N+](=O)[O-]	0.63	0	2	-3	4
SMILES	E coli growth-1	phage Ecoli inh	E coli growth-2	Tat transport	AddAB inh
NC1=C(Br)C(=O)c2ncccc2C1=O	nt	35*	nt	-15	nt
CCSc1nnc(NC(=O)c2cnccn2)s1	0.72	nt	0	nt	1
O=C1Nc2ccccc2/C1=C\C(=O)c1ccccc1	0.65	0	-3	2	2
CCN1CC2C3C(=O)N(Cc4ccccc4)C(=O)C3[C@](C)(C1=O)N2C(=O)c1ccc(C(F)(F)F)cc1 (stereo partly specified)	0.71	nt	nt	nt	nt
COc1ccc(C2C(=C(O)c3ccccc3)C(=O)C(=O)N2c2ccccn2)cc1OC (stereo unspecified)	0.71	nt	nt	nt	nt
Cc1ccc2c(c1)sc(-c1ccc(N(C)C)cc1)[n+]2C	0.32*	5	-1	35	2
COc1cc(C)c(Cc2cnc(N)nc2N)cc1OC	nt	nt	101*	nt	100*
S=C(NCc1ccccc1)NCc1cccc(CNC(=S)NCc2ccccc2)c1	0.72	7	10*	-4	10
COc1ccc(CNC(=O)CC(C)=NNC(=O)c2cnccn2)cc1	0.69	nt	nt	nt	nt
